Assay outcomes deposited in PubChem BioAssay by National Center for Advancing Translational Sciences (NCATS).
An excerpt weighted towards active compounds, which were near 11% of everything screened.
HPGD inh = qHTS Assay for Inhibitors of HPGD (15-Hydroxyprostaglandin Dehydrogenase). AID 894, 2007. actives 4.3% (n = 150,000). Potency, µM, actives largely listed as inhibitors. purified HPGD, NADH fluorescence kinetic, PGE2 substrate. 15-hydroxyprostaglandin dehydrogenase [NAD(+)] (Homo sapiens), P15428
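NADH formation kinetics: reaction with 30 uM PGE2 and 1 mM NAD+ (final), 20 nM enzyme, Tris-HCl pH 8 with Tween 20, after 15 min compound preincubation at room temperature. Fluorescence change, last versus first of five reads.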
ALDH1A1 block = qHTS Assay for Inhibitors of Aldehyde Dehydrogenase 1 (ALDH1A1); Aldehyde dehydrogenase 1A1 (Homo sapiens), P00352; Purified ALDH1A1, NADH fluorescence, propionaldehyde substrate; actives 7.3% (n = 220,000); Potency, µM (titrated, usually from 75.3 µM), most hits filed as inhibitors
Target sequence (P00352 whole entry, looked up): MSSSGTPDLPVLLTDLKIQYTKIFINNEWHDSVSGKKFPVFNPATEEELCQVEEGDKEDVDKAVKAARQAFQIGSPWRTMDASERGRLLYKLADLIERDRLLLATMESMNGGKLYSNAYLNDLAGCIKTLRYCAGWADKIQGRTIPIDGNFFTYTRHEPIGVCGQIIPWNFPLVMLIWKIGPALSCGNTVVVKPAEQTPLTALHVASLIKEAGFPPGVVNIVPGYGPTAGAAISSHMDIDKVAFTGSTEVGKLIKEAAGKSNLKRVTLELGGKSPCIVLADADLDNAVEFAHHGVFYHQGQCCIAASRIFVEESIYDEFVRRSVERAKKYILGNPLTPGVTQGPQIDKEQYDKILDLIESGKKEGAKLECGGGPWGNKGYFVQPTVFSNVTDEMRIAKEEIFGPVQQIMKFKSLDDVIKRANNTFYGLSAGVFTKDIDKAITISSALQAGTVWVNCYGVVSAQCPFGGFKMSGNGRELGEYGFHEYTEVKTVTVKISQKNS
PNC assembly inh = High Content Assay for Compounds that inhibit the Assembly of the Perinucleolar Compartment; PC3M PTB-GFP, PNC prevalence imaging, 16 h; active compounds read low; activity change (PNC), negative = inhibition, % at 10 µM; actives 3.1% (n = 140,000); AID 2417, 2010;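 active = readout at or below -70, meaning at least 70% loss of cells showing the perinucleolar compartment, a nuclear body marking cancer cells; inconclusive = readout between -30 and a set limit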
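Read-out is percentage of cells bearing a perinucleolar compartment, from automated 20x imaging of fixed, Hoechst-stained PC3M PTB-GFP cells. Cells were seeded 4 h, then exposed 16 h to compound (23 nl of library stock) in duplicate plates.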
Hits are given with their value; – = inactive; ? = inconclusive; · = not tested or not shown; [ ] = dose if it differs, or a comment. Unless noted, calls come from the whole dose curve; as a rule, active = well fitted inhibition curve with a large enough effect (not every such curve was filed as active); inconclusive = small, poorly fitted or top-dose-only effect, or another doubt; inactive = no such curve, though single readings can be large or run the other way.

SMILES | HPGD inh | ALDH1A1 block | PNC assembly inh
COc1ccc(CNC(=O)C(c2ccncc2)N(C(=O)Cc2cccs2)c2cccc(C)c2)cc1 (stereo unspecified) | – | ? | –
COCCN(CCOC)C(=O)c1ccc(SCc2ccc(C)cc2)c([N+](=O)[O-])c1 | · | – | ·
O=C(c1ccc(SCc2ccco2)c([N+](=O)[O-])c1)N1CCOCC1 | · | – | ·
N[C@@H](C(=O)O)[C@@H](CC(=O)O)c1ccc(Cl)cc1 | · | – | ·
O=C(CCc1ccccc1)NC(NC(=S)Nc1ccc(Br)cc1)C(Cl)(Cl)Cl (stereo unspecified) | – | – | ?
C[C@]1(C(=O)NCC2CC2)C=C[C@@H](Cc2ccccc2)N1C(=O)c1ccccc1 | – | – | ·
O=S(=O)(c1ccc(F)cc1)N1CCN(c2ccc(-c3ccccc3)nn2)CC1 | · | – | ·
C=CCN1C(=O)/C(=C/c2ccc(OCC(=O)O)cc2)S/C1=N/c1nccs1 | – | 5µM | ?
COc1ccccc1CN1CC[C@@]2(CCCN(C(=O)c3cccc(F)c3)C2)C1 | – | ? | ·
O=C(NC(=S)NCC1CCCO1)c1ccc([N+](=O)[O-])cc1 (stereo unspecified) | – | ? | –
COc1ccc(CCN(Cc2cc3cc(C)c(C)cc3nc2Cl)C(=O)C2CC2)cc1 | – | – | –
COc1ccccc1NC(=O)N1C2CCCC1CC(NC(=O)c1ccccc1)C2 (stereo unspecified) | · | – | ·
C=C1CCC(C2CC(=O)OC2=O)C(=O)CCC2C1CC2(C)C (stereo unspecified) | – | – | ·
Cc1ccc(C2C3=C(CC(C)(C)CC3=O)NC3=C2C(=O)CC(C)(C)C3)o1 | – | ? | –
O=C(NCCc1cnn(-c2ccccc2)c1)c1cc(COc2c(F)cccc2F)on1 | · | – | ·
CCOC(=O)CCCNC(=O)N1CCc2nc(-c3ccc(OC)cc3C)c3c(c2C1)CO[C@@H](c1ccccc1)C3 | – | ? | ·
CCN(CC)C(=S)NC(=O)Cc1ccccc1 | · | – | ·
O=C(c1ccco1)N1CCN(C(=O)c2ccccc2Oc2ccccc2)CC1 | – | – | -112
S=C(NCC1CCCO1)Nc1ccc(Cl)cc1 (stereo unspecified) | – | – | –
COCCN(C(=O)CSc1nc2ccccc2c(=O)n1CCOC)c1c(N)n(Cc2ccccc2)c(=O)[nH]c1=O | · | – | ·
NNC(=O)CCn1c2ccccc2c2ccccc21 | · | – | ·
N=c1ccn2c(n1)O[C@@H]1[C@H](O)[C@H](CO)O[C@@H]12 | – | – | ·
CCOc1ccc2c(c1)c1nnc(SCC(=O)N3CCCCC3C)nc1n2C (stereo unspecified) | 16µM | 13µM | –
CC(=O)O[C@@H]1CC[C@]2(C)C(=C[C@@H]([C@@H]3C=C4C[C@@H](OC(C)=O)CC[C@]4(C)C4=C3[C@H]3C[C@@H]5O[C@@]6(CC[C@H](C)CO6)[C@@H](C)[C@@H]5[C@@]3(C)CC4)C3=C2CC[C@@]2(C)[C@H]4[C@@H](C)[C@]5(CC[C@H](C)CO5)O[C@@H]4C[C@H]32)C1 | – | ? | ·
COC(=O)c1cc2occc2n1Cc1c(F)cccc1Cl | – | 13µM | –
SMILES | HPGD inh | ALDH1A1 block | PNC assembly inh
CC(=O)Nc1ccccc1-c1nc2ccccc2nc1OCC(=O)c1ccc(Br)cc1 | – | – | ?
CC(=O)Nc1nnc(CSCc2ccccc2F)s1 | · | – | ·
CN(C)c1ccc(N/C=C/C(=O)c2ccc(F)cc2)cc1 | – | – | –
N#Cc1cc2c(nc1SCC(=O)N1CCCCC1)CCCC2 | – | ? | –
Cc1ccc(C=Nc2cccnc2N)cc1 | – | ? | –
COc1ccc(C2/C=C\CN(S(=O)(=O)c3ccc(C)cc3)CC(=O)N2Cc2cccc(F)c2)cc1 (stereo unspecified) | – | – | ·
CCCCCCCCC(=O)NNC(=O)c1c(O)c2ccccc2n(CCC)c1=O | · | – | ·
Cc1cnc(C(=O)OCC(=O)NC2CCCCCC2)cn1 | · | – | ·
O=C(COc1ccc(Cl)cc1Cl)NCc1ccco1 | ? | – | –
Cc1c(Cl)cccc1NC(=S)NC1CC1 | – | ? | –
Cc1ccccc1NC(=S)N1CCN(Cc2ccc3c(c2)OCO3)CC1 | – | – | ?
CCC(=O)c1ccc(OC(C)C(=O)NC2(C#N)CCCCC2)cc1 (stereo unspecified) | · | – | ·
O=C(CCCOc1ccc(Cl)cc1Cl)n1nnc2ccccc21 | 8.91µM | – | ?
Cc1ccc(C2CC2C(=O)NNC(=S)Nc2ccc(Cl)cc2)cc1 (stereo unspecified) | ? | 8.91µM | -96.8
CC1(C)Cc2nc3oc4c(NCc5ccccc5)ncnc4c3cc2CO1 | ? | ? | –
O=C1c2ccccc2C(=O)N1CCSc1n[nH]c(=S)s1 | ? | 2.2µM | –
COc1ccc(NS(=O)(=O)c2cc(OC)ccc2NC(=O)c2cc(C)oc2C)cc1 | – | 3.2µM | -100
Cc1ccc(-n2c(SCC(=O)NCc3ccco3)nc3sc(C)c(C)c3c2=O)cc1 | ? | – | –
CCOc1ccccc1OCc1nn2c(COc3ccccc3)nnc2s1 | 11.2µM | 7.94µM | –
CCn1c2ccccc2c2cc(/C=N/n3cn[nH]c3=S)ccc21 | 15.8µM | 22.4µM | –
O=P(O)(O)O | – | – | ·
O=C(N1CCCCC1)N1CCN(C(=O)N(c2ccccc2)c2ccccc2)CC1 | – | 11µM | –
CCN(c1cccc(C)c1)S(=O)(=O)c1ccc2[nH]c(=O)c(=O)[nH]c2c1 | ? | ? | -103
N#CC1=C2SCN(c3ccccc3)CN2C(=O)CC1c1cccs1 (stereo unspecified) | 7.1µM | 3.2µM | –
CCOC(=O)c1ccc(NC(=O)Nc2cc(C)cc(C)n2)cc1 | · | – | ·
SMILES | HPGD inh | ALDH1A1 block | PNC assembly inh
COc1ccc(C(=O)NCC(=O)OCC(=O)NCCC2=CCCCC2)cc1 | · | 16µM | ·
O=C(NC(=S)Nc1ccccc1N1CCOCC1)c1cccs1 | – | 39.8µM | –
Cc1cc(C)nc(Sc2ccc(/C=C(\C#N)C(=O)Nc3ccccc3)o2)n1 | – | ? | –
COc1ccccc1NC(=S)N1CCN(Cc2ccc3c(c2)OCO3)CC1 | – | – | –
COc1ccc(NC(=O)Nc2sc(NS(=O)(=O)c3ccccc3)nc2C)cc1 | · | 8.9µM | ·
Cc1ccc(C(=O)NC(=S)Nc2ccc3c(c2)OCCO3)c(C)c1 | – | ? | –
Cc1nc2ccccc2c2nc(N)nn12 | – | – | -100.0
CCOc1cc(NC(=S)NCC2CCCO2)c(OCC)cc1NC(=O)C1CC1 (stereo unspecified) | · | – | ·
CCOC(=O)C1CCCN(CC(O)COc2cccc(C)c2)C1 (stereo unspecified) | 25µM | – | –
COc1ccc(C2C(C(=O)Nc3ccc(OC)c(OC)c3)c3ccccc3C(=O)N2C)cc1 (stereo unspecified) | · | – | ·
COc1ccccc1CN1CC[C@@]2(CCCN(S(C)(=O)=O)C2)C1 | – | – | ·
Cc1ccc(NC(=S)C2=C(O)c3sccc3N(C)S2(=O)=O)cc1 | ? | 7.94µM | –
O=C(c1noc2c1CCc1ccccc1-2)N1CCCc2ccccc21 | – | 12.6µM | –
CC(C)NC[C@@H](O)c1ccc(O)c2ncccc12 | – | –[13.5 µM] | ·
C[C@H](NC(=O)CNC(=O)[C@@H](NC(=O)[C@H](Cc1ccccc1)NC(=O)CNC(=O)CNC(=O)[C@@H](N)Cc1ccccc1)[C@@H](C)O)C(=O)N[C@@H](CCCN=C(N)N)C(=O)N[C@@H](CCCCN)C(=O)N[C@@H](CO)C(=O)N[C@@H](C)C(=O)N[C@@H](CCCN=C(N)N)C(=O)N[C@H](CN)CCCCN | · | – | ·
